# Source: the supplement of paper PMC8728848
# The sample as a whole holds a higher share of the strongest signals than the screen did.
# B1: Sebin1 (Coprinopsis cinerea), A8PEE3 (protein)
# chain: MTSPFYAHIHNVQDDNTWRFTLIFANRATADEWWRAISEAPANTSIAKSITRVTPQYYTHDVNIWNIWNFFADGNIKSISERFRGRLFIVLENDRGGRGITVIPPVPIVDHVSGNWFYIRSKTAPHLFWYYDERRSSIYASKEKRTRFKISIRNPSSQTPKNAIMINTDDVTIHIKENLYVGVDNNLGHIIPTRAYRTFKFGELESGAIAGFDVVENIEERCSSTFDGASLSISGPDSSSPGEPWELV
# How the values were obtained:
# Test in all cases: glycan array binding signal (z-score within array); higher = stronger binding
# Conditions in all cases: glycan notation: IUPAC condensed, linker removed
# [1] = biological target: Fuc(a1-2)Gal(b1-4)GlcNAc(b1-6)GalNAc
# Outline: (§1)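 Columns mapping to the same glycan were averaged after glycan names were converted to IUPAC-condensed notation. The data come from 3228 arrays in the Consortium for Functional Glycomics database, limited to those with an available protein sequence. Binding is reported as a within-array Z-score averaged across arrays of one protein sequence and across linkers.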
# [2] = biological target: Fuc(a1-2)[Gal(a1-3)]Gal(b1-3)GalNAc
# Outline: as §1
# [3] = biological target: Fuc(a1-2)[Gal(a1-3)]Gal(b1-3)GlcNAc
# Outline: as §1
# [4] = biological target: Fuc(a1-2)[Gal(a1-3)]Gal(b1-3)GlcNAc(b1-2)Man(a1-3)[Fuc(a1-2)[Gal(a1-3)]Gal(b1-3)GlcNAc(b1-2)Man(a1-6)]Man(b1-4)GlcNAc(b1-4)[Fuc(a1-6)]GlcNAc
# Outline: as §1
# [5] = biological target: Fuc(a1-2)[Gal(a1-3)]Gal(b1-4)GlcNAc(b1-3)[Fuc(a1-2)[Gal(a1-3)]Gal(b1-4)GlcNAc(b1-6)]GalNAc
# Outline: as §1
# [6] = biological target: Fuc(a1-2)[GalNAc(a1-3)]Gal(b1-4)GlcNAc(b1-3)[Fuc(a1-2)[GalNAc(a1-3)]Gal(b1-4)GlcNAc(b1-6)]GalNAc
# Outline: as §1
# [7] = biological target: Fuc(a1-3)[Gal(b1-4)]GlcNAc(b1-3)Gal(b1-4)[Fuc(a1-3)]GlcNAc(b1-3)Gal(b1-4)[Fuc(a1-3)]GlcNAc
# Outline: as §1
# [8] = biological target: Gal(a1-3)Gal(b1-3)[Fuc(a1-4)]GlcNAc(b1-2)Man(a1-3)[Gal(a1-3)Gal(b1-3)[Fuc(a1-4)]GlcNAc(b1-2)Man(a1-6)]Man(b1-4)GlcNAc(b1-4)GlcNAc
# Outline: as §1
# [9] = biological target: Gal(b1-3)GalNAc(b1-3)Gal(a1-4)Gal(b1-4)Glc
# Outline: as §1
# [10] = biological target: Gal(b1-3)GlcNAc(a1-3)Gal(b1-4)GlcNAc
# Outline: as §1
# [11] = biological target: Gal(b1-3)GlcNAc(b1-2)Man(a1-3)[GlcNAc(b1-4)][Gal(b1-3)GlcNAc(b1-2)Man(a1-6)]Man(b1-4)GlcNAc(b1-4)GlcNAc
# Outline: as §1
# [12] = biological target: Gal(b1-3)GlcNAc(b1-3)Gal(b1-4)Glc
# Outline: as §1
# [13] = biological target: Gal(b1-3)[Fuc(a1-4)]GlcNAc(b1-2)Man
# Outline: as §1
# [14] = biological target: Gal(b1-3)[Neu5Ac(a2-6)]GlcNAc(b1-4)Gal(b1-4)Glc
# Outline: as §1
# Gal(b1-4)GlcNAc = biological target: Gal(b1-4)GlcNAc
# Outline: as §1
# [15] = biological target: Gal(b1-4)GlcNAc(b1-2)Man(a1-6)[GlcNAc(b1-2)Man(a1-3)]Man(b1-4)GlcNAc(b1-4)GlcNAc
# Outline: as §1
# [16] = biological target: Gal(b1-4)GlcNAc(b1-2)[Gal(b1-4)GlcNAc(b1-4)]Man(a1-3)[GlcNAc(b1-4)][Gal(b1-4)GlcNAc(b1-2)Man(a1-6)]Man(b1-4)GlcNAc(b1-4)GlcNAc
# Outline: as §1
# [17] = biological target: Gal(b1-4)GlcNAc(b1-3)Gal(b1-4)GlcNAc(b1-3)Gal(b1-4)GlcNAc(b1-2)Man(a1-3)[Gal(b1-4)GlcNAc(b1-3)Gal(b1-4)GlcNAc(b1-3)Gal(b1-4)GlcNAc(b1-2)Man(a1-6)]Man(b1-4)GlcNAc(b1-4)[Fuc(a1-6)]GlcNAc
# Outline: as §1
# [18] = biological target: Gal(b1-4)GlcNAc(b1-3)Gal(b1-4)GlcNAc(b1-3)Gal(b1-4)GlcNAc(b1-3)Gal(b1-4)GlcNAc(b1-2)Man(a1-3)[Gal(b1-4)GlcNAc(b1-3)Gal(b1-4)GlcNAc(b1-3)Gal(b1-4)GlcNAc(b1-3)Gal(b1-4)GlcNAc(b1-2)Man(a1-6)]Man(b1-4)GlcNAc(b1-4)[Fuc(a1-6)]GlcNAc
# Outline: as §1
# [19] = biological target: Gal(b1-4)GlcNAc(b1-3)Gal(b1-4)GlcNAc(b1-3)Gal(b1-4)GlcNAc(b1-3)Gal(b1-4)GlcNAc(b1-2)[Gal(b1-4)GlcNAc(b1-3)Gal(b1-4)GlcNAc(b1-3)Gal(b1-4)GlcNAc(b1-3)Gal(b1-4)GlcNAc(b1-6)]Man(a1-6)[Gal(b1-4)GlcNAc(b1-3)Gal(b1-4)GlcNAc(b1-3)Gal(b1-4)GlcNAc(b1-3)Gal(b1-4)GlcNAc(b1-2)Man(a1-3)]Man(b1-4)GlcNAc(b1-4)[Fuc(a1-6)]GlcNAc
# Outline: as §1
# [20] = biological target: Gal(b1-4)GlcNAc(b1-3)Gal(b1-4)GlcNAc(b1-3)Gal(b1-4)GlcNAc(b1-3)Gal(b1-4)GlcNAc(b1-3)Gal(b1-4)GlcNAc(b1-2)Man(a1-3)[Gal(b1-4)GlcNAc(b1-3)Gal(b1-4)GlcNAc(b1-3)Gal(b1-4)GlcNAc(b1-3)Gal(b1-4)GlcNAc(b1-3)Gal(b1-4)GlcNAc(b1-2)Man(a1-6)]Man(b1-4)GlcNAc(b1-4)[Fuc(a1-6)]GlcNAc
# Outline: as §1
# Gal(b1-6)Gal = biological target: Gal(b1-6)Gal
# Outline: as §1
# Gal3S(b1-3)GalNAc = biological target: Gal3S(b1-3)GalNAc
# Outline: as §1
# [21] = biological target: Gal3S(b1-4)[Fuc(a1-3)]Glc6S
# Outline: as §1
# Gal6S(b1-4)Glc = biological target: Gal6S(b1-4)Glc
# Outline: as §1
# Gal6S(b1-4)GlcNAc6S = biological target: Gal6S(b1-4)GlcNAc6S
# Outline: as §1
# GalNAc(b1-4)GlcNAc6S = biological target: GalNAc(b1-4)GlcNAc6S
# Outline: as §1
# Glc(a1-6)Glc(a1-6)Glc = biological target: Glc(a1-6)Glc(a1-6)Glc
# Outline: as §1
# GlcA(b1-3)Gal = biological target: GlcA(b1-3)Gal
# Outline: as §1
# [22] = biological target: GlcNAc(a1-4)Gal(b1-4)GalNAc
# Outline: as §1
# [23] = biological target: GlcNAc(b1-2)Man(a1-3)[GlcNAc(b1-4)][GlcNAc(b1-2)Man(a1-6)]Man(b1-4)GlcNAc(b1-4)[Fuc(a1-6)]GlcNAc
# Outline: as §1
# [24] = biological target: GlcNAc(b1-2)[GlcNAc(b1-4)]Man(a1-3)[GlcNAc(b1-4)][GlcNAc(b1-2)Man(a1-6)]Man(b1-4)GlcNAc(b1-4)GlcNAc
# Outline: as §1
# [25] = biological target: GlcNAc(b1-2)[GlcNAc(b1-6)]Man(a1-6)[GlcNAc(b1-2)Man(a1-3)]Man(b1-4)GlcNAc(b1-4)[Fuc(a1-6)]GlcNAc
# Outline: as §1
# [26] = biological target: GlcNAc(b1-3)Gal(b1-4)GlcNAc(b1-2)[GlcNAc(b1-3)Gal(b1-4)GlcNAc(b1-6)]Man(a1-6)[GlcNAc(b1-3)Gal(b1-4)GlcNAc(b1-2)Man(a1-3)]Man(b1-4)GlcNAc(b1-4)GlcNAc
# Outline: as §1
# [27] = biological target: GlcNAc(b1-3)Gal(b1-4)GlcNAc(b1-3)Gal(b1-4)GlcNAc(b1-2)Man(a1-3)[GlcNAc(b1-3)Gal(b1-4)GlcNAc(b1-3)Gal(b1-4)GlcNAc(b1-2)Man(a1-6)]Man(b1-4)GlcNAc(b1-4)GlcNAc
# Outline: as §1
# [28] = biological target: GlcNAc(b1-3)Gal(b1-4)GlcNAc(b1-3)[GlcNAc(b1-3)Gal(b1-4)GlcNAc(b1-3)]GalNAc
# Outline: as §1
# Kdn(a2-6)Gal(b1-4)GlcNAc = biological target: Kdn(a2-6)Gal(b1-4)GlcNAc
# Outline: as §1
# [29] = biological target: Neu5Ac(a2-3)Gal(b1-3)GlcNAc(b1-6)GalNAc
# Outline: as §1
# [30] = biological target: Neu5Ac(a2-3)Gal(b1-3)GlcNAc6S
# Outline: as §1
# [31] = biological target: Neu5Ac(a2-3)Gal(b1-3)[Neu5Ac(a2-6)]GlcNAc(b1-3)[Fuc(a1-3)[Gal(b1-4)]GlcNAc(b1-6)]Gal(b1-4)Glc
# Outline: as §1
# Neu5Ac(a2-3)Gal(b1-4)Glc = biological target: Neu5Ac(a2-3)Gal(b1-4)Glc
# Outline: as §1
# [32] = biological target: Neu5Ac(a2-3)Gal(b1-4)GlcNAc(b1-3)Gal(b1-3)GlcNAc
# Outline: as §1
# [33] = biological target: Neu5Ac(a2-3)Gal(b1-4)GlcNAc(b1-6)[Gal(b1-3)]GalNAc
# Outline: as §1
# Neu5Ac(a2-3)GalNAc = biological target: Neu5Ac(a2-3)GalNAc
# Outline: as §1
# [34] = biological target: Neu5Ac(a2-6)Gal(b1-4)GlcNAc(b1-2)Man(a1-3)Man(b1-4)GlcNAc(b1-4)GlcNAc
# Outline: as §1
# [35] = biological target: Neu5Ac(a2-8)Neu5Ac(a2-3)Gal(b1-3)GalNAc(b1-4)[Neu5Ac(a2-8)Neu5Ac(a2-3)]Gal(b1-4)Glc
# Outline: as §1
# [36] = biological target: Neu5Ac(a2-8)Neu5Ac(a2-8)Neu5Ac
# Outline: as §1
# [37] = biological target: Neu5Gc(a2-3)Gal(b1-4)GlcNAc
# Outline: as §1
binder,measurement,setting,value
B1,glycan array binding signal (z-score),[1],4.71
same,glycan array binding signal (z-score),[2],-0.147
same,glycan array binding signal (z-score),[3],-0.29
same,glycan array binding signal (z-score),[4],2.8
same,glycan array binding signal (z-score),[5],3.52
same,glycan array binding signal (z-score),[6],1.28
same,glycan array binding signal (z-score),[7],-0.039
same,glycan array binding signal (z-score),[8],2.45
same,glycan array binding signal (z-score),[9],0.187
same,glycan array binding signal (z-score),[10],-0.485
same,glycan array binding signal (z-score),[11],2.39
same,glycan array binding signal (z-score),[12],-0.671
same,glycan array binding signal (z-score),[13],0.391
same,glycan array binding signal (z-score),[14],0.647
same,glycan array binding signal (z-score),Gal(b1-4)GlcNAc,-0.703
same,glycan array binding signal (z-score),[15],-0.684
same,glycan array binding signal (z-score),[16],0.136
same,glycan array binding signal (z-score),[17],13.4
same,glycan array binding signal (z-score),[18],6.4
same,glycan array binding signal (z-score),[19],2.44
same,glycan array binding signal (z-score),[20],2.62
same,glycan array binding signal (z-score),Gal(b1-6)Gal,0.332
same,glycan array binding signal (z-score),Gal3S(b1-3)GalNAc,-0.501
same,glycan array binding signal (z-score),[21],0.696
same,glycan array binding signal (z-score),Gal6S(b1-4)Glc,0.006
same,glycan array binding signal (z-score),Gal6S(b1-4)GlcNAc6S,0.222
same,glycan array binding signal (z-score),GalNAc(b1-4)GlcNAc6S,0.053
same,glycan array binding signal (z-score),Glc(a1-6)Glc(a1-6)Glc,-0.354
same,glycan array binding signal (z-score),GlcA(b1-3)Gal,-0.505
same,glycan array binding signal (z-score),[22],-0.32
same,glycan array binding signal (z-score),[23],-0.296
same,glycan array binding signal (z-score),[24],2.33
same,glycan array binding signal (z-score),[25],-0.058
same,glycan array binding signal (z-score),[26],-0.792
same,glycan array binding signal (z-score),[27],0.145
same,glycan array binding signal (z-score),[28],-0.696
same,glycan array binding signal (z-score),Kdn(a2-6)Gal(b1-4)GlcNAc,-0.282
same,glycan array binding signal (z-score),[29],-0.335
same,glycan array binding signal (z-score),[30],-0.146
same,glycan array binding signal (z-score),[31],-0.727
same,glycan array binding signal (z-score),Neu5Ac(a2-3)Gal(b1-4)Glc,3.86
same,glycan array binding signal (z-score),[32],-0.415
same,glycan array binding signal (z-score),[33],2.49
same,glycan array binding signal (z-score),Neu5Ac(a2-3)GalNAc,-0.458
same,glycan array binding signal (z-score),[34],-0.4
same,glycan array binding signal (z-score),[35],-0.152
same,glycan array binding signal (z-score),[36],-0.546
same,glycan array binding signal (z-score),[37],-0.074
